HT1080 IDH1KD tx: qHTS for induction of synthetic lethality in tumor cells producing 2HG: qHTS for the HT-1080-IDH1KD cell line; HT-1080 IDH1 knockdown viability, ATP luminescence, 48 h; Potency, µM (titrated, usually from 46.1 µM), inactives show top-dose activity, negative = toxicity, most hits filed as cytotoxic; 2% of 360,000 active;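 further: potency means the concentration at half of the fitted maximal effect; 0% = DMSO wells and -100% = cell-free medium wells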
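Assay cells: HT-1080 with IDH1 knockdown, 750 per well, RPMI/5% FBS. Exposure: 48 h at 37 °C following 2 h pre-incubation. Read: CellTiter-Glo luminescence; fitted concentration-response, curve class assigned.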
HT1080-NT tox: qHTS for induction of synthetic lethality in tumor cells producing 2HG: qHTS for the HT-1080-NT fibrosarcoma cell line; 1.6% of 360,000 active; AID 686970, 2013; HT-1080-NT fibrosarcoma viability, CellTiter-Glo ATP luminescence, 48 h; Potency, µM (top dose mostly 46.1 µM), without a hit: at the highest dose activity, negative = less viability, hits mostly cytotoxic;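 further: NT is the 2HG producing partner of a matched IDH1 knockdown line; potency means the concentration at half of the fitted maximal effect; 0% = DMSO-treated cells and -100% = media-only wells without cells; nearly all actives have a fitted effect of over 55% in size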
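Luminescent CellTiter-Glo readout after 48 hours of compound exposure at 37 degrees C defined viability of HT-1080-NT cells. Activity was normalized to DMSO wells and cell-free media wells; concentration-response curves were fitted and assigned curve classes.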
IL-1B inflam inh: qHTS for Inhibitors of Inflammasome Signaling: IL-1-beta AlphaLISA Primary Screen | activity change, % at 57.5 µM | 4.7% of 360,000 active | THP-1 LPS/ATP IL-1B secretion, AlphaLISA, 16 h; hits give low values; in the data active means activity change below about -50%; inconclusive means mostly about -30% to -49%
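Secreted IL-1B measured by AlphaLISA bead assay after 16 h compound exposure of THP-1 cells; compounds (final up to 57.5 uM) added 1 h before LPS (250 ng/mL) and ATP (1.25 mM) stimulation; lower signal means less secretion.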
TDP1 cell noCPT: qHTS for Inhibitors of human tyrosyl-DNA phosphodiesterase 1 (TDP1): qHTS in cells in absence of CPT | Potency, µM (highest dose often 46.2 µM), for the others: at the top dose activity change, negative = growth inhibition, most hits filed as inhibitors | DT40 Tdp1-/- hTDP1 cells, no CPT, ATP luminescence, 48 h | AID 686978, 2013 | 15% of 420,000 active; further: potency means the concentration at half of the fitted maximal effect; nearly all actives have a fitted effect of over 55% in size
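Camptothecin absent (DMSO only). Human TDP1-complemented DT40 knockout cells, 400 cells/well, 37 °C for minimum 48 hr; ATP measured via CellTiter-Glo, 30 min dark incubation, luminescence.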
DT40 TDP1 CPT: qHTS for Inhibitors of human tyrosyl-DNA phosphodiesterase 1 (TDP1): qHTS in cells in presence of CPT. 12% of 420,000 active. Potency, µM (series often up to 46.2 µM), without a hit: at the top dose activity change, negative = growth inhibition, usual class: inhibitors. chicken DT40 Tdp1-/-;hTDP1 cells + 20 nM CPT, ATP luminescence, 48 h; further: potency means the concentration at half of the fitted maximal effect; nearly all actives have a fitted effect of over 55% in size
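Cell growth measured by CellTiter-Glo luminescence after a minimum 48 h, 37 C compound exposure with 20 nM CPT in Tdp1-knockout DT40 cells stably expressing hTDP1, seeded 400/well; qHTS titration format.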
An asterisk follows results filed as active; ? = inconclusive; . = not tested or not shown; [ ] = remark or other dose. Hits are enriched below; roughly 19% of the tested compounds scored in any of these assays. Unless noted, the call rests on the fitted dose curve; in most records, active means well fitted curve in the direction sought with a large enough effect; inconclusive means small, poorly fitted or top-dose-only effect, or another doubt; inactive means no such curve, though single readings can be large; an effect the other way counts as inactive or inconclusive. Unless noted, on the % scale 0 is the no-effect control and ±100 the full control effect.

SMILES	HT1080 IDH1KD tx	HT1080-NT tox	IL-1B inflam inh	TDP1 cell noCPT	DT40 TDP1 CPT
COc1ccc2[nH]cc(CCNc3ccnc(-c4ccc(C(=O)N(C)C)cc4)n3)c2c1	.	.	.	11.6µM*	11.6µM*
COc1cc2c(c3ccccc13)CCCC2=O	6.2%	6.7%	-16.5	-6.8%	-15.2%
Fc1ccc2c(-c3cccc(C(F)(F)F)c3)c(-c3ccccc3)ncc2c1	23.5%	13.9%	16.2	14.6µM*	?
CC(I)CCC(C)[n+]1cccc(I)c1 (stereo not drawn)	.	.	.	4.0%	14.7%
O=C(c1cccc(F)c1)N1CCC2(CCCN(c3ccc(-c4ccccc4)cc3)C2)CC1	.	.	.	?	0.0%
Fc1ccc2cnc(-c3ccccc3)c(-c3cc(C(F)(F)F)cc(C(F)(F)F)c3)c2c1	17.9%	7.0%	22.7	16.4µM*	?
COc1ccc(CNC(=O)CNS(=O)(=O)c2cccs2)cc1	11.8%	5.9%	-7.6	10.2%	3.3%
CCc1ccc(CNC(=O)c2cnc3sc(N4CCCC4)nn3c2=O)cc1	.	.	.	-30.0%	-22.0%
CC(=O)c1ccc(C(=O)N2CCc3c([nH]c4ccccc34)C2c2ccccn2)s1 (stereo not drawn)	-17.0%	?	-3.0	20.6µM*	?
CCc1ccc2[nH]c(=O)c(CN(CC3CCCO3)C(=S)NCc3ccco3)cc2c1 (stereo not drawn)	1.1%	0.3%	?	?	20.6µM*
CCc1ccc(-c2cc(C)no2)cc1S(=O)(=O)Nc1cc(OC)c(OC)c(OC)c1	.	.	.	16.4µM*	16.4µM*
COc1ccc(C(C(=O)NCc2ccccc2)N(C(=O)Cn2nnc3ccccc32)c2cccc(OC)c2)cc1 (stereo not drawn)	.	.	.	-15.6%	?
CC1(C)CC(=O)C2=C(C1)OC(N)=C(C#N)C2c1ccoc1 (stereo not drawn)	2.4%	2.7%	19.4	13.1%	1.4%
O=C(Nc1cccn(Cc2c(Cl)cccc2Cl)c1=O)c1ccccc1Cl	-1.4%	-0.3%	?	?	?
COc1cccc(CNC(=O)c2ccc(CS(=O)(=O)Cc3ccccc3C)o2)c1	-0.2%	-24.2%	48.9	23.1µM*	29.1µM*
O=S(=O)(NCCC1=CCCCC1)c1cccc(S(=O)(=O)N2CCOCC2)c1	?	-26.2%	31.7	5.8µM*	5.17µM*
CCC(=O)Nc1ccc(/C(C)=N/NC(=O)c2c(-c3ccccc3Cl)noc2C)cc1	7.2%	2.3%	35.7	?	?
O=C(c1cc(-c2ccc(Cl)cc2)n[nH]1)N1CCN(C(=O)c2ccco2)CC1	-1.5%	0.3%	-3.4	-12.1%	-27.4%
CC1CCCCC12NC(=O)N(CC(=O)c1ccc(Cl)s1)C2=O (stereo not drawn)	-3.7%	1.9%	-5.2	-3.4%	?
C=CCn1c(C)nc2c(cnn2-c2ccccc2)c1=O	13.2%	12.7%	-3.1	-26.4%	-20.9%
COC(=O)c1c(-c2c(Cl)cccc2Cl)noc1NC(=O)NN1CCOCC1	-0.4%	-6.1%	13.9	-19.2%	-8.2%
CCN(CC)C(=O)C1=C(C)N(Cc2ccc(F)cc2)C(=O)C(CC(=O)NCC2CCCCC2)C1 (stereo not drawn)	-11.4%	-10.5%	-23.3	20.6µM*	?
Cc1ccc(CCNC(=O)C2CCCN2S(=O)(=O)c2ccc3c(c2)CCC(=O)N3)cc1 (stereo not drawn)	-2.7%	14.1%	15.6	?	?
Cc1ccc(NS(=O)(=O)c2cccc(C(=O)Nc3cccnc3)c2)c(C)c1	-0.1%	-7.7%	-25.0	14.6µM*	?
CC1(C)CC(Cc2ccc(C(F)(F)F)cn2)N(C(=O)OC(C)(C)C)C1 (stereo not drawn)	18.9%	-2.7%	1.3	-18.9%	-17.5%
CC(C)COC(=O)NCCOC(=O)Nc1cccc(Cl)c1	-8.6%	-0.9%	11.6	16.4µM*	16.4µM*
